Measured values as given in the antibiotic and cytotoxicity screens of Wong et al. (2023).
Out of some 39,000 compounds screened, about 3,300 (8.5%) were called active. The sample as a whole holds a higher share of actives than the screen did.

test system: HepG2; experiment: cytotoxicity call (relative viability < 0.9); conditions: 10 µM

Structure (SMILES) | cytotoxicity call
C[C@@H]1CN([C@@H](C)CO)C(=O)c2cc(NC(=O)CCCN(C)C)ccc2O[C@H]1CN(C)S(=O)(=O)c1ccc(F)cc1 | inactive
C[C@H](CO)N1C[C@H](C)[C@@H](CN(C)CC2CCCCC2)Oc2ccc(NC(=O)Nc3ccccc3)cc2C1=O | inactive
Cc1ccc(S(=O)(=O)Nc2ccc3c(c2)C(=O)N([C@@H](C)CO)C[C@@H](C)[C@H](CN(C)Cc2ccc(C(F)(F)F)cc2)OCCCC[C@H](C)O3)cc1 | active
C[C@@H]1CN([C@H](C)CO)C(=O)Cc2cc(NC(=O)Nc3ccc(F)cc3)ccc2O[C@H]1CN(C)Cc1ccc(C(F)(F)F)cc1 | active
C[C@@H]1CN([C@@H](C)CO)C(=O)CCCn2cc(nn2)CO[C@H]1CN(C)S(=O)(=O)c1ccc(Cl)cc1 | inactive
C[C@@H]1CN([C@@H](C)CO)C(=O)c2cc(NC(=O)c3ccncc3)ccc2O[C@@H](C)CCCCO[C@@H]1CN(C)S(C)(=O)=O | inactive
C[C@@H]1CN([C@@H](C)CO)C(=O)c2cc(NC(=O)Nc3ccccc3)ccc2O[C@@H](C)CCCCO[C@H]1CN(C)Cc1ccc(C(F)(F)F)cc1 | inactive
C[C@@H]1CN([C@@H](C)CO)C(=O)c2cc(NC(=O)Nc3ccccc3)ccc2O[C@@H](C)CCCCO[C@@H]1CN(C)S(=O)(=O)c1cccs1 | inactive
C[C@@H]1CN([C@@H](C)CO)C(=O)Cc2cc(NC(=O)CCCCCC(=O)Nc3ccccc3N)ccc2O[C@@H]1CN(C)C(=O)Nc1ccc(F)cc1 | inactive
C[C@@H]1O[C@@H](O[C@@H]2[C@@H](O)[C@H](C)O[C@@H](OC[C@H]3O[C@@H](Oc4c(-c5ccc(O)c(O)c5)oc5cc(O)cc(O)c5c4=O)[C@@H](O)[C@@H](O)[C@@H]3O)[C@@H]2O)[C@H](O)[C@H](O)[C@H]1O | inactive
O=C(NCc1nc2ccccc2[nH]1)C1=C[C@H](c2ccc(C(F)(F)F)cc2)C[C@H](OCc2ccc(CO)cc2)O1 | inactive
C[C@@H]1CN([C@@H](C)CO)C(=O)c2cc(NS(=O)(=O)c3cccs3)ccc2O[C@@H]1CN(C)C(=O)Nc1cccc2ccccc12 | inactive
Cc1ccc(S(=O)(=O)Nc2ccc3c(c2)C(=O)N([C@H](C)CO)C[C@@H](C)[C@H](CN(C)Cc2ccccc2)OCCCC[C@H](C)O3)cc1 | active
CC[C@H](C)[C@H](N)C1=N[C@H](C(=O)N[C@@H](CC(C)C)C(=O)N[C@H](CCC(=O)O)C(=O)N[C@H](C(=O)N[C@H]2CCCCNC(=O)[C@H](CC(N)=O)NC(=O)[C@@H](CC(=O)O)NC(=O)[C@H](Cc3cnc[nH]3)NC(=O)[C@@H](Cc3ccccc3)NC(=O)[C@H]([C@@H](C)CC)NC(=O)[C@@H](CCCN)NC2=O)[C@@H](C)CC)CS1 | inactive
COc1ccc([Si](C)(C)[C@H]2[C@H](CCO)O[C@@]3(C(=O)N(Cc4ccccc4)c4ccc(N5C(=O)c6ccccc6Oc6ccccc65)cc43)[C@@H]2C)cc1 | active
C[C@@H]1CCCCO[C@H](CN(C)Cc2ccc(C(F)(F)F)cc2)[C@H](C)CN([C@H](C)CO)C(=O)c2cc(NC(=O)Nc3ccc(F)cc3)ccc2O1 | active
O=c1ccc(-c2ccncc2)n[nH]1 | inactive
C[C@@H]1CCCCO[C@H](CN(C)Cc2ccccc2)[C@@H](C)CN([C@@H](C)CO)C(=O)c2cc(NC(=O)Nc3ccc4c(c3)OCO4)ccc2O1 | inactive
C[C@H]1CN([C@@H](C)CO)C(=O)c2cc(NC(=O)Nc3ccc(F)cc3)ccc2O[C@H]1CN(C)C(=O)Nc1cccc2ccccc12 | inactive
NCC[C@H]1CC[C@H](NC(=O)C2CCCCC2)[C@@H](CO)O1 | inactive
Clc1ccc2nncn2n1 | inactive

Structure (SMILES) | cytotoxicity call
C[C@@H]1CN([C@@H](C)CO)C(=O)c2cc(NC(=O)NC3CCCCC3)ccc2O[C@@H](C)CCCCO[C@@H]1CN(C)S(=O)(=O)c1ccc(F)cc1 | inactive
CO[C@@H]1CN(C)C(=O)c2ccc(NC(=O)Nc3ccccc3F)cc2OC[C@@H](C)N(C(=O)Nc2ccccc2F)C[C@H]1C | inactive
Cc1ccccc1S(=O)(=O)N1C[C@H](O)COC[C@@H]2O[C@@H](CC(=O)N3CCOCC3)CC[C@H]21 | inactive
CC(C)NC(=O)N(C)C[C@@H]1Oc2ccc(NC(=O)c3ccncc3)cc2CC(=O)N([C@@H](C)CO)C[C@H]1C | inactive
C[C@@H]1CCCCO[C@@H](CN(C)C(=O)Nc2ccc(C(F)(F)F)cc2)[C@H](C)CN([C@@H](C)CO)C(=O)c2cc(NC(=O)Cc3ccccc3)ccc2O1 | inactive
O=C1N[C@@H](Cc2c[nH]c3ccccc23)COC(=O)[C@@H](Cc2ccc(F)cc2)CC=CC[C@@H]1CC(=O)N(CCO)Cc1ccccc1 | active
Cc1ccc2nccc(C(=O)N3CCC[C@@H](Cn4cc(C(C)(C)N)nn4)C3)c2c1 | inactive
Nc1ncnc2c1ncn2C1OC(CO)C(O)C1O (configuration not stated) | inactive
C[C@H]1CN([C@@H](C)CO)C(=O)c2cccc(NS(=O)(=O)c3cccs3)c2O[C@H]1CN(C)S(=O)(=O)c1cn(C)cn1 | inactive
O=C(NO)c1ccc(C(=O)N/N=C/[C@H](O)[C@H](O)[C@@H](O)[C@@H](O)CO)cc1 | inactive
CC(C)NC(=O)Nc1cccc2c1O[C@H](CN(C)Cc1ccc(-c3ccccc3)cc1)[C@H](C)CN([C@H](C)CO)C2=O | inactive
CC(C)NC(=O)Nc1ccc2c(c1)CC(=O)N([C@H](C)CO)C[C@H](C)[C@H](CN(C)S(=O)(=O)c1cccs1)O2 | inactive
C[C@H](CO)N1C[C@H](C)[C@H](CN(C)Cc2ccc(C(F)(F)F)cc2)Oc2c(NS(C)(=O)=O)cccc2C1=O | inactive
C[C@@H]1CN([C@@H](C)CO)C(=O)c2cc(NC(=O)Nc3cccc4ccccc34)ccc2O[C@@H](C)CCCCO[C@@H]1CN(C)CC1CCCCC1 | active
C[C@H](CO)N1C[C@H](C)[C@H](CN(C)Cc2cncnc2)Oc2cc(C#CC3CCCC3)ccc2S1(=O)=O | inactive
C[C@H]1CN([C@@H](C)CO)C(=O)c2cccc(NC(=O)Nc3ccc(C(F)(F)F)cc3)c2O[C@@H]1CN(C)C(=O)Nc1ccc(C(F)(F)F)cc1 | active
COc1ccc(S(=O)(=O)N(C)C[C@H]2OCCCC[C@H](C)Oc3ccc(NC(=O)C4CCCCC4)cc3C(=O)N([C@H](C)CO)C[C@@H]2C)cc1 | active
C[C@@H]1CN([C@H](C)CO)C(=O)c2cc(NS(=O)(=O)c3ccc(Cl)cc3)ccc2O[C@H]1CN(C)Cc1ccc(C(F)(F)F)cc1 | inactive
O=C1NC(=O)[C@@H](c2ccccc2)N1 | inactive
CC(=O)N1[C@H](Cn2cncn2)C[C@H]2CN(C(N)=O)CC[C@H]21 | inactive
COC(=O)[C@@]12O[C@@H]1[C@H](O[C@@H]1O[C@H](CO)[C@@H](O)[C@H](O)[C@H]1O)C[C@H]1[C@]3(C)C[C@@H](c4ccoc4)OC(=O)[C@H]3CC[C@]12C | active

Structure (SMILES) | cytotoxicity call
C[C@@H]1CN([C@@H](C)CO)C(=O)c2cc(NS(=O)(=O)c3cccs3)ccc2O[C@@H](C)CCCCO[C@@H]1CN(C)S(=O)(=O)c1cn(C)cn1 | inactive
COc1ccc(S(=O)(=O)N(C)C[C@@H]2OCCCC[C@H](C)Oc3ccc(NC(=O)Nc4ccccc4)cc3C(=O)N([C@H](C)CO)C[C@@H]2C)cc1 | inactive
O=C(O)c1ccc(O)cc1O | inactive
COc1ccc(NC(=O)Nc2ccc3c(c2)C(=O)N([C@H](C)CO)C[C@@H](C)[C@@H](CN(C)Cc2ccncc2)OCCCC[C@H](C)O3)cc1 | inactive
C[C@H](CO)N1C[C@H](C)[C@H](CN(C)Cc2ccc(C(=O)Nc3ccccc3N)cc2)Oc2c(NC(=O)c3ccc(-c4nccs4)cc3)cccc2C1=O | inactive
C[C@@H]1CN([C@H](C)CO)C(=O)c2cc(Br)cnc2O[C@@H]1CN(C)Cc1ccc2c(c1)OCO2 | inactive
COc1ccc(N(C(=O)CSc2ncccn2)[C@@H](C(=O)NCCc2ccccc2)c2cccs2)cc1Cl | inactive
C[C@H](CO)N1C[C@H](C)[C@@H](CN(C)Cc2ccc(C(F)(F)F)cc2)OCCCC[C@H](C)Oc2ccc(NC(=O)C3CCCCC3)cc2C1=O | inactive
COc1ccc(NC(=O)Nc2cccc3c2O[C@H](CN(C)Cc2ccc(Cl)c(Cl)c2)[C@@H](C)CN([C@@H](C)CO)C3=O)cc1 | inactive
C[C@H](CO)N1C[C@H](C)[C@H](CN(C)S(=O)(=O)c2ccc(Cl)cc2)Oc2c(NC(=O)Nc3ccc(C(F)(F)F)cc3)cccc2C1=O | inactive
COc1ccc(NC(=O)N(C)C[C@H]2Oc3c(NS(=O)(=O)c4cn(C)cn4)cccc3C(=O)N([C@H](C)CO)C[C@@H]2C)cc1 | inactive
O=C1CN(S(=O)(=O)Cc2ccccc2)C[C@@H]2[C@@H](c3ccc(C#Cc4ccc(F)cc4)cc3)[C@H](CO)N12 | active
COc1ccc(CN(C)C[C@H]2Oc3c(NC(=O)Nc4ccc(C(F)(F)F)cc4)cccc3C(=O)N([C@H](C)CO)C[C@@H]2C)cc1 | inactive
O=C(C[C@@H]1CC[C@@H]2[C@H](COC[C@H](O)CN2S(=O)(=O)c2ccc(Cl)cc2)O1)N[C@@H]1CCN(Cc2ccccc2)C1 | active
O=C(C[C@H]1CC[C@@H]2[C@H](COC[C@H](O)CN2S(=O)(=O)c2ccccc2)O1)N1CCc2ccccc2C1 | inactive
CC(C)[C@@H](CC[C@@H](C)[C@H]1CC[C@H]2[C@@H]3[C@H](O)C[C@H]4C[C@@H](NCCCNCCCCN)CC[C@]4(C)[C@H]3CC[C@]12C)OS(=O)(=O)O | active
C[C@@H]1CN([C@@H](C)CO)C(=O)Cc2cc(NS(=O)(=O)c3ccccc3)ccc2O[C@@H]1CN(C)Cc1ccc(-c2ccccc2)cc1 | active
C[C@@H]1CN([C@H](C)CO)S(=O)(=O)c2ccc(C#CCC3CCCC3)cc2O[C@@H]1CN(C)C(=O)CN(C)C | inactive
C[C@@H]1CN([C@H](C)CO)C(=O)c2cc(NC(=O)Nc3ccc(C(F)(F)F)cc3)ccc2O[C@@H](C)CCCCO[C@H]1CN(C)S(=O)(=O)c1cccs1 | inactive
C[C@H](CO)N1C[C@H](C)[C@@H](CN(C)Cc2ccccc2)Oc2ccc(NC(=O)Nc3ccc(C(F)(F)F)cc3)cc2C1=O | active
